Common to all, as to conditions: primary human lung fibroblasts
Read-out in test [1]: Interleukin-8 (IL8), CXCL8 (gene 3576)
The test is described as follows: BSK_MyoF_IL8: BioMAP Diversity Plus: MyoF Assay for Interleukin-8 (IL8) Biomarker Activity (AID 2284261). The method, boiled down: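 DMSO-normalised, upward-fitted IL-8 ELISA signal; human lung fibroblasts, 24 h chemical treatment.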

Read-out in another test: Decorin, DCN (gene 1634)
The test is described as follows: BSK_MyoF_Decorin: BioMAP Diversity Plus: MyoF Assay for Decorin Biomarker Activity (AID 2284265). The method, boiled down: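 In this multiplexed fibroblast system, secreted or surface decorin is detected by ELISA one day after dosing, with increases scored against the DMSO vehicle.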

Test [2] is described as follows: BSK_MyoF_SRB: Viability Assessment in the BioMAP Diversity Plus: MyoF Assay (AID 2284267).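 Further: total protein by SRB absorbance in parallel cultures as cytotoxicity measure; cells assessed 24 h after compound addition.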 The method, boiled down: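 Human lung fibroblasts dosed with chemical and assessed 24 h later for overt cytotoxicity in parallel cultures. Total protein quantified by sulforhodamine B staining (0.1% SRB after 10% TCA fixation), read at 560 nm, analysed in positive direction versus DMSO baseline.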

Read-out in test [3]: Matrix Metallopeptidase 1 (MMP1), MMP1 (gene 4312)
Nature of the test: BSK_MyoF_MMP1: BioMAP Diversity Plus: MyoF Assay for Matrix Metallopeptidase 1 (MMP1) Biomarker Activity (AID 2284268). The method, boiled down: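 Fibroblasts from human lung receive compound for 24 h before ELISA quantitation of MMP1. DMSO serves as baseline, and the endpoint is fitted for signal gain.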

Activity calls are given as the source filed them. How the source made its calls: active means hit-call score of the fitted dose curve at least 0.9, where 1 is the maximum; inactive means score below 0.9.

As for `C[C@@H]1CCN(C(=O)[C@H](CCCN=C(N)N)NS(=O)(=O)c2cccc3c2NC[C@H](C)C3)[C@@H](C(=O)O)C1`, the outcome in test [1] was “inactive”; in the test with Decorin, DCN (gene 1634) it was “inactive”; in test [2] it was “inactive”; in test [3], “inactive”.

Regarding `CCCCCC(C=O)=Cc1ccccc1`, the outcome in test [1] was “inactive”; with Decorin, DCN (gene 1634), “inactive”; in test [2] it was “inactive”. Moreover, the AC50 in test [3] was 28.4 µM (active).

Take `C=C(C)C(=O)OCCOCCOCCOCCOC(=O)C(=C)C`: the outcome in test [1] was “inactive”; in the test with Decorin, DCN (gene 1634) it was “inactive”; in test [2], “inactive”; in test [3], “inactive”.

With `c1ccc(CCc2ccccc2)cc1`, the outcome in test [1] and in test [3] was inactive. Further, the AC50 with Decorin, DCN (gene 1634) is 26.8 µM (active); in test [2], 37.2 µM (active).

`CC(=O)c1c(C)c([N+](=O)[O-])c(C(C)(C)C)c([N+](=O)[O-])c1C`: the outcome in test [1] is “inactive”; with Decorin, DCN (gene 1634) it was “inactive”; in test [2], “inactive”; in test [3], “inactive”.

As for `CN(C)C(=O)Nc1ccc(Oc2ccc(Cl)cc2)cc1`, the outcome was “inactive” in test [1]; “inactive” in the test with Decorin, DCN (gene 1634); “inactive” in test [2]; “inactive” in test [3].

Turning to `CCCCOC(=O)CCCCCCCC(=O)OCCCC`, the outcome in test [1] was “inactive”; with Decorin, DCN (gene 1634), “inactive”; in test [2], “inactive”; in test [3] it was “inactive”.

As to `CN(C)C(=S)SC(=S)N(C)C`, the outcome in test [1] was “inactive”; in the test with Decorin, DCN (gene 1634), “inactive”; in test [2], “inactive”. The AC50 in test [3] was 29.4 µM (active).

As for `CC(C=O)Cc1ccc(C(C)(C)C)cc1` (centres undefined), the outcome in test [1] is “inactive”; with Decorin, DCN (gene 1634), “inactive”; in test [2] it was “inactive”; in test [3], “inactive”.

With `CCN(CC)C(=O)N(CC)CC`, the outcome in test [1] is “inactive”; with Decorin, DCN (gene 1634) it was “inactive”; in test [2] it was “inactive”; in test [3] it was “inactive”.

On to `COc1ccc(CCN2CCC(Nc3nc4ccccc4n3Cc3ccc(F)cc3)CC2)cc1`, for which the AC50 in test [1] was 7.38 µM (active); in test [2], 7.48 µM (active); in test [3] it was 3.79 µM (active). Moreover, in the test with Decorin, DCN (gene 1634), the result was inactive.

In the case of `C=C(C)C(=O)OCCOCCOCCOC(=O)C(=C)C`, the outcome in test [1] is “inactive”; with Decorin, DCN (gene 1634), “inactive”; in test [2], “inactive”; in test [3] it was “inactive”.

Consider `O=C1OC[C@H](Cc2cccc(O)c2)[C@H]1Cc1cccc(O)c1`, for which the outcome in test [1] was “inactive”; in the test with Decorin, DCN (gene 1634), “inactive”; in test [2], “inactive”; in test [3], “inactive”.

In the case of `CN(c1nccc(=O)[nH]1)C1CCN(c2nc3ccccc3n2Cc2ccc(F)cc2)CC1`, the outcome in test [1] was “inactive”; with Decorin, DCN (gene 1634), “inactive”; in test [2], “inactive”; in test [3], “inactive”.

With `CC(C)(N=C=O)c1cccc(C(C)(C)N=C=O)c1`, the outcome in test [1] is “inactive”; in the test with Decorin, DCN (gene 1634), “inactive”; in test [2] it was “inactive”; in test [3] it was “inactive”.

Turning to `CC=Cc1ccc(OCC)c(O)c1`, the outcome is “inactive” in test [1]; “inactive” with Decorin, DCN (gene 1634); “inactive” in test [2]; “inactive” in test [3].

The values are drawn from PubChem BioAssay (EPA / NIEHS).
